Measured values as given in ChEMBL document CHEMBL1157539, “Thousands of chemical starting points for antimalarial lead identification” (Nature, 2010).

How the values were obtained:
Assay type in all cases: functional
Plasmodium falciparum [1] = experiment: GSK_TCMDC: Inhibition of Plasmodium falciparum 3D7 in whole red blood cells, using parasite LDH activity as an index of growth. Test compounds present at 2uM
Plasmodium falciparum [2] = experiment: GSK_TCMDC: Inhibition of Plasmodium falciparum Dd2 in whole red blood cells, using parasite LDH activity as an index of growth. Test compounds present at 2uM
HepG2 = experiment: GSK_TCMDC: Percent inhibition of human HepG2 cell line. Test compounds present at 10uM.

**Q.** For `COCC(C)n1c(SC(C)C(=O)Nc2cc([N+](=O)[O-])ccc2Cl)nc2ccccc2c1=O` (stereo not drawn), which Inhibition (Plasmodium falciparum [1]) is on record?
**A.** 95%

**Q.** What about the Inhibition (Plasmodium falciparum [2]) of the same molecule?
**A.** 94%

**Q.** What about the Inhibition (HepG2) of the same molecule?
**A.** 0%

**Q.** Which Inhibition (Plasmodium falciparum [1]) does the source give for `COc1cc(Nc2ccnc3ccc(C(C)(C)C)cc23)cc(OC)c1OC` here?
**A.** 100%

**Q.** What about the Inhibition (Plasmodium falciparum [2]) of the same molecule?
**A.** 80%

**Q.** And the Inhibition (HepG2)?
**A.** 12%

**Q.** With `Cc1cccc(CNc2nc(C)cc(N[C@@H](Cc3ccccc3)C(=O)NCc3cccc(F)c3)n2)c1.O=C(O)C(F)(F)F` as the molecule, how does the Inhibition (Plasmodium falciparum [1]) read?
**A.** 100%

**Q.** And the Inhibition (Plasmodium falciparum [2])?
**A.** 82%

**Q.** And the Inhibition (HepG2)?
**A.** 39%

**Q.** With `CS(=O)(=O)NCCCNCc1ccc(-c2ccc(-c3nc4cc(F)ccc4[nH]3)s2)cc1.O=C(O)C(F)(F)F` as the molecule, how does the Inhibition (Plasmodium falciparum [1]) read?
**A.** 95%

**Q.** What about the Inhibition (Plasmodium falciparum [2]) of the same molecule?
**A.** 30%

**Q.** What about the Inhibition (HepG2) of the same molecule?
**A.** 23%

**Q.** What does the source list for `Cc1[nH]c(C)c(-c2ccc(Nc3ccc(C(F)(F)F)cn3)cc2)c(=O)c1Br`?
**A.** Inhibition (Plasmodium falciparum [1]): 99%; Inhibition (Plasmodium falciparum [2]): 98%; Inhibition (HepG2): 30%

**Q.** Which results are given for `O=C(/C=C/c1ccc(Cl)cc1)NCCCCCN1CCCC(C(=O)Nc2ccc(F)c(Cl)c2)C1` (stereo not drawn)?
**A.** Inhibition (Plasmodium falciparum [1]): 94%; Inhibition (Plasmodium falciparum [2]): 6%; Inhibition (HepG2): 27%

**Q.** With `Cc1ccc(Nc2nc(N/N=C/c3cccc([N+](=O)[O-])c3)nc(Nc3ccccc3)n2)c(C)c1` as the molecule, how does the Inhibition (Plasmodium falciparum [1]) read?
**A.** 91%

**Q.** What about the Inhibition (Plasmodium falciparum [2]) of the same molecule?
**A.** 97%

**Q.** And the Inhibition (HepG2)?
**A.** 9%

**Q.** `Br.c1cc(Nc2nc(-c3ccc(-c4csc(Nc5ccncc5)n4)cc3)cs2)ccn1` was tested. Which Inhibition (Plasmodium falciparum [1]) did it give?
**A.** 100%

**Q.** And the Inhibition (Plasmodium falciparum [2])?
**A.** 99%

**Q.** What about the Inhibition (HepG2) of the same molecule?
**A.** 91%

**Q.** `CC(C)(C)C1=CC(=NNC(=O)c2ccncc2)C=C(C(C)(C)C)C1=O` was tested. Which Inhibition (Plasmodium falciparum [1]) did it give?
**A.** 99%

**Q.** What about the Inhibition (Plasmodium falciparum [2]) of the same molecule?
**A.** 99%

**Q.** What about the Inhibition (HepG2) of the same molecule?
**A.** 47%

**Q.** Which results are given for `CCc1cccc(NC(=O)/C=C/c2ccc3c(c2)CN(C)CC3)c1`?
**A.** Inhibition (Plasmodium falciparum [1]): 94%; Inhibition (Plasmodium falciparum [2]): 91%; Inhibition (HepG2): 8%

**Q.** With `O=C(Nc1ccc(-c2ccc(-c3nc4ccccc4[nH]3)s2)cc1)Nc1ccsc1` as the molecule, how does the Inhibition (Plasmodium falciparum [1]) read?
**A.** 100%

**Q.** And the Inhibition (Plasmodium falciparum [2])?
**A.** 54%

**Q.** What about the Inhibition (HepG2) of the same molecule?
**A.** 25%
